Only a selection was taken, and hits are over-represented in it overall.
Pf Dd2 inh: inhibitors of Plasmodium falciparum Dd2 growth; P. falciparum Dd2 growth, SYBR Green, 72 h; Potency, µM (doses to about 28.9 µM), without a hit: at the highest dose activity, negative = inhibition, hits mostly inhibitors; actives 4.3% (n = 120,000); active = well fitted inhibition curve with a large enough effect;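 note: plate controls were DMSO vehicle for no effect and reference drug for full effect; nearly all actives have a fitted effect of over 65% in size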
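Infected erythrocytes (Dd2, 0.3% parasitemia, 2.5% hematocrit final) are added to compound in RPMI-1640/Albumax II medium, grown 72 h at 37C in low oxygen, then lysed with saponin/Triton-X containing SYBR Green and read by fluorescence.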
* = called active by the depositor; i = inactive; [ ] = dose if it differs, or a comment. Potency is the fitted concentration of half-maximal effect.

SMILES	Pf Dd2 inh
CC(C)NC(=O)N(C1CC1)C1CCOC2(CCN(C(=O)NCc3ccccc3)CC2)C1 (configuration not stated)	9.5%
CCOCC1(C)COc2ccc(C(=O)N(C)c3ccccc3)cc2N1 (configuration not stated)	i
COc1ccccc1NC(=O)Cn1c(C)cc2nc3n(c(=O)c21)CCCCC3	-15.3%
O=C(c1ccc(Br)s1)N(Cc1cccnc1)c1nc2ccc(F)cc2s1	2.51µM*
CNC(=O)c1cccc(-c2cnc(Nc3ccc(F)c(Cl)c3)c3c2CCO3)c1	11.2µM*
Cc1nc2cc(N3CCC(C(=O)NCCC4=CCCCC4)CC3)cnc2nc1C	-19.1%
COc1ccccc1C(=O)NC[C@@H]1C=C(C)[C@H](CC(=O)NCc2ccccn2)C[C@H]1C(C)C	i
Cc1ccsc1CN1CCCCCCNC(=O)CC1c1ccccc1 (configuration not stated)	12.6µM*
COCCN1C(=O)c2cccn2CC1CNC(=O)Cn1nc(C(F)(F)F)cc1C (configuration not stated)	14.4%
COc1ccc(CC(=O)N2[C@@H]3CC[C@H]2CC(NC(=O)c2cnc(C)cn2)C3)cc1OC (some centres not stated)	14.2%
O=C(NCc1ccccc1Cl)[C@@H]1CNC[C@H]1COc1cccnc1	-7.0%
COC(=O)CCC(=O)N[C@H]1CO[C@H]2[C@@H]1OC[C@H]2OCc1ccccc1	23.7%[44.1 µM]
Cc1ccc(NCc2ccccc2-c2nnc(-c3ccccc3Cl)o2)cc1Cl	-24.4%
CC(Oc1ccccc1)C(=O)N1CC(Oc2cccc(-c3nc(-c4ccccc4)no3)c2)C1 (configuration not stated)	0.5%[5.79 µM]
O=C(NC1CCCC1)c1cccc2c1CCN2S(=O)(=O)c1ccccc1F	i
CN1CCN(Cc2nc(C3(O)CCN(C4COC4)CC3)cs2)CC1	-0.5%[44.1 µM]
CCOC(=O)C1CCN(C(=O)c2nn(-c3ccc(C)cc3)c(=O)c3c2c2ccccc2n3C)CC1	i
COc1ccc(NC(=O)CSc2nc(-c3ccccc3)cc(-c3cc(OC)c(OC)c(OC)c3)c2C#N)c(OC)c1	6.31µM*
CC1(C(=O)NCc2cnccn2)CCCc2cnc(Nc3ccccc3F)nc21 (configuration not stated)	1.3%[44.1 µM]
CC1=C[C@@H](CNCCN(C)C)[C@H](C(C)C)C[C@H]1Cc1nnc(C)o1	i
Cc1cccc(-c2noc(-c3ccccc3OCC(=O)Nc3ccc([N+](=O)[O-])cc3)n2)c1	12.7%
O=C(CCc1ccccc1)NCCC1CCN(C(=O)Nc2ccc(F)cc2F)CC1	-6.7%
O=C(NCC1(COc2ccccc2)C[C@@H](O)[C@@H](O)C1)C1CCOCC1 (some centres not stated)	21.9%[44.1 µM]
CN1CCC(NC[C@H]2O[C@@H](CO)[C@@H](O)[C@H]2N2CCN(c3ccc(F)cc3)CC2)CC1	18.8%
CCOc1ccc(C2c3c(-c4ccccc4O)n[nH]c3C(=O)N2Cc2ccncc2)cc1 (configuration not stated)	14.1µM*
SMILES	Pf Dd2 inh
CC(C)CNC(=O)Nc1cccc(-c2ccc(N3CCC(C)CC3)nn2)c1	-16.1%
COc1cccc(-c2cc3c(ccn3C)c(C(=O)NCc3c(C)cc(C)[nH]c3=O)n2)c1	10µM*
COCCCNC(=O)c1cccc2c1CCN2C(=O)Nc1cccc(C)c1	i
C=CCn1cc2c3c(cccc31)[C@H](CC(C)C)N[C@H](C(=O)NCc1ccccn1)C2	11.2µM*
CN(Cc1ccccn1)C(C(=O)O)c1cnn(Cc2ccccc2)c1 (configuration not stated)	8.7%
Cc1ccccc1OCC(=O)Nc1cccn2nc(-c3cccnc3)nc12	i
O=C(CC1CCN(S(=O)(=O)c2cccc(F)c2)C1)NCc1ccccc1 (configuration not stated)	-5.7%
Cc1cccc(C(=O)Nc2cc(-c3nc4cccnc4s3)ccc2C)c1	3.7%
COc1ccc(-n2nc3n(c2=O)CCN(Cc2ccc(N(C)C)cc2)C3)cc1	-10.1%
O=C(CCc1ccc(O)cc1)N[C@H]1CC[C@H](Nc2nccc(-c3cccnc3)n2)C1	11.2µM*
Cn1nnnc1C1CCCN(C(=O)Cc2ccccc2)C1 (configuration not stated)	-18.6%
COc1ccc(Cl)cc1-c1ccc2c(c1)C(=O)N1CCN(C(=O)COc3ccccc3)C[C@@H]1C(=O)N2	i
O=C(c1ccc2c(c1)N(Cc1ccc(F)cc1)CCS2)N1CCN(c2ccccc2)CC1	10µM*
Cc1cccc(N2CCN(C(=O)c3cnn(-c4ccccc4)c3C3CCN(C(=O)OC(C)(C)C)CC3)CC2)c1C	10µM*
COc1cccc(-c2nc(C3CC(=O)N(C4CCCCC4)C3)no2)c1 (configuration not stated)	39.0%
COc1ccc(C(=O)N2CCOCC3(CN(Cc4ccccc4)C3)C2)c(OC)n1	0.891µM*
C[C@@H]1CN(C2(C(=O)NCc3ccncc3)Cc3ccccc3C2)C[C@H](C)O1	1.8%
Cc1ccccc1Cn1cnc2c(oc3ccccc32)c1=O	8.91µM*
NS(=O)(=O)c1ccc(CNc2nccc(-c3cccnc3)n2)cc1	-15.0%
NC(=O)CCNC(=O)C1=C[C@@H](NC(=O)c2cccc(F)c2)[C@@H](O)[C@H](O)C1	-11.0%[44.1 µM]
O=C(c1cnccn1)N1CCc2onc(C(c3ccccc3)c3ccccc3)c2C1	i
O=C(c1ccccc1Cl)N1CCC2(CC1)CCN(Cc1cccs1)c1ccccc1O2	10µM*
COCCN1CC2(CCCN(c3cc(C)c4ccccc4n3)C2)CCC1=O (configuration not stated)	-8.1%
CCCCN(C)S(=O)(=O)c1ccc(C(=O)Nc2sc3c(c2C(=O)OCC)CCN(C(C)C)C3)cc1	6.31µM*
Cc1nc(C)c(C(=O)NCC(=O)N2CCCCCNC(=O)CC2c2ccccc2)s1 (configuration not stated)	-12.0%
SMILES	Pf Dd2 inh
Cc1nc(CCC(=O)N2CCCC(c3nccn3CCCN(C)C)C2)n[nH]1 (configuration not stated)	-16.4%
CCC(=O)Nc1ccc2nnc(-c3ccc(C(=O)Nc4ccc5c(c4)OCCO5)cc3)n2c1	0.282µM*
COC(=O)c1ccc2c(c1)nc1n2[C@@H](CNCc2ccccc2)COC1	-24.4%[44.1 µM]
CC1Oc2ccc(NC(=O)c3ccccc3F)cc2CN(Cc2ccccc2F)C1=O (configuration not stated)	i
COc1ccc(N2CCC(N)C2=O)cc1 (configuration not stated)	-11.0%
COCCNC(=O)C(=O)NCC(c1cccnc1)N1CCN(c2ccccc2F)CC1 (configuration not stated)	54.9%[0.594 µM]
Cc1ccccc1C(=O)Nc1ccc([C@H]2OCC(=O)N(CC(C)C)[C@@H]2CO)cc1	i
Cc1ccc(C2NC(=O)N(CC(=O)Nc3ccc(C(C)C)cc3)C3=C2C(=O)OC3)cc1 (configuration not stated)	-20.0%
Cc1ccc(Cl)cc1N1CCN(S(=O)(=O)c2cc(Br)cc3c2N(C(=O)C2CC2)CC3)CC1	9.2%
O=[S+]1([O-])NC2(CCN(Cc3ccccn3)CC2)COc2ccccc21	5.2%
COCC(=O)N1CCC2(CCN(Cc3cccc(C)n3)CC2)C(CO)C1 (configuration not stated)	12.1%
O=C1CC[C@@H](C(=O)N2CCc3onc(C(c4ccccc4)c4ccccc4)c3C2)N1	i
CC1=C[C@@H](CN(C)CCO)[C@H](C(C)C)C[C@H]1Cc1nnc(-c2ccccc2F)o1	12.6µM*
CC(C)NC(=O)NC[C@H]1O[C@@H](CO)[C@@H](O)[C@H]1N1CCN(C)CC1	-8.9%[44.1 µM]
CC(=O)c1[nH]c(C)c(C(=O)N[C@H]2[C@H]3CCO[C@H]3[C@@H]2N2CCCC2)c1C	-0.4%
COc1ccc(C(=O)N2CCC3(CC2)C(=NC2CCCCC2)NC(=O)N3c2cc(F)cc(F)c2)cc1	-24.1%
Cc1ccc(/C=C/c2onc(C)c2S(=O)(=O)N2CCC(C(=O)Nc3ccc(OC(F)(F)F)cc3)CC2)cc1	62.5%

High-throughput results from PubChem BioAssay.
